Screening results: PubChem, The Scripps Research Institute Molecular Screening Center
A selection: hits, their analogues and other compounds. The true share with any hit is near 1.1%.
NCOA1 inh: inhibitors of human steroid receptor coactivator 1 (SRC1); 360,000 tested, 0.12% active; HEK293 GAL4-SRC1 luciferase reporter, luminescence; Q15788; inhibition, % at 3.6 µM;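 active = inhibition above the campaign mean plus 3 SD, with each screening campaign given its own cutoff, cut at about 60% in these data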
GalR3 antagonist: antagonists of human GalR3; 360,000 tested, 0.44% active; O60755; AID 651719; inhibition, % at 3 µM; HEK293 GalR3-CNG cAMP membrane potential fluorescence; galR3 body fused to GalR1 C-terminus;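 active = inhibition above the screen-wide average plus 3 SD, cut at about 13% in these data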;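 also: forskolin and galanin both at EC90 stimulate the cells; cAMP rise reported by CNG channel membrane potential dye signal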
SRC3 inh: human NCOA3 inhibition; HEK293 GAL4-SRC3 luciferase reporter, luminescence; 360,000 tested, 0.17% active; Q9Y6Q9; inhibition, % at 3.6 µM;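 active = inhibition above a per-campaign cutoff, the mean of all compounds plus 3 SD, cut at about 60% in these data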;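 also: higher means less SRC3-driven luciferase light from the GAL4 reporter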
NR5A2 inv ag: inverse agonists of human LRH-1 (NR5A2); 360,000 tested, 0.13% active; inhibition, % at 3.6 µM; HEK293T StAR-luciferase reporter, LRH-1 transfected, 24 h;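 active = inhibition above the mean inhibition of all tested compounds plus 3 SD, cut at about 73% in these data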
SRC2 inh: human SRC2 (NCOA2) inhibition; 370,000 tested, 0.17% active; HEK293 GAL4-SRC2 luciferase reporter, luminescence; AID 651957; inhibition, % at 9 µM;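 active = inhibition above the mean inhibition of all tested compounds plus 3 SD, set per campaign, cut at about 52% in these data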
COUP-TFII inh: NR2F2 (human) inhibition, primary screen; AID 686940; inhibition, % at 8.6 µM; HEK293T NGFI-A luciferase reporter, luminescence; 370,000 tested, 0.7% active;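 active = inhibition above a per-plate cutoff, mean inhibition of test wells between control levels plus 3 SD, cut at about 38% in these data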;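 also: cells cotransfected with COUP-TFII expression vector driving the NGFI-A reporter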
Gal4-VP16 ctr: VP16 inhibition counter-screen for COUP-TFII | 2,500 tested, 25% active | shares compounds with COUP-TFII inh | inhibition, % at 8.5 µM | HEK293 Gal4-VP16 luciferase reporter, luminescence; in the data active = inhibition above about 13%
COUP-TFII conf: COUP-TFII (NR2F2) inhibition, confirmation assay | HEK293 NGFI-A luciferase reporter, luminescence | shares compounds with COUP-TFII inh | 2,500 tested, 45% active | inhibition, % at 8.5 µM;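 active = mean inhibition over three repeats above a set limit taken from the earlier primary screen, cut at about 38% in these data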
Numbers stand for hits; . = inactive; / = no result given.

SMILES	NCOA1 inh	GalR3 antagonist	SRC3 inh	NR5A2 inv ag	SRC2 inh	COUP-TFII inh	Gal4-VP16 ctr	COUP-TFII conf
O=C(CCCCCN1C(=O)C2C3C=CC(C3)C2C1=O)Nc1ccc2ncccc2c1 (stereo unspecified)	/	/	/	/	.	.	/	/
CCOc1ccc(-c2cc(CCCC(=O)Nc3cc(OC)ccc3OC)no2)cc1	.	.	.	.	73	67	38	.
CCCCCOc1ccc(Br)cc1CSC(=N)N	.	19.3	.	.	.	65.5	15.7	47.3
CCNC(=O)C1(C)CCCN(C(=O)c2ccc3c(c2)C(C)(C)CCC3(C)C)C1 (stereo unspecified)	.	.	.	.	.	39	.	.
Cc1c(C(=O)N2CCN(Cc3ccc4c(c3)OCO4)CC2)sc2ncnc(N3CCN(c4ccccc4F)CC3)c12	.	.	.	.	.	46	.	57
CC(=O)N/C(=C\c1ccc2c(c1)OCO2)C(=O)NC(C(=O)O)c1ccccc1 (stereo unspecified)	.	.	.	.	.	.	/	/
COc1ccc(OC)c(S(=O)(=O)N/N=C\c2ccc3c(c2)OCO3)c1	.	.	.	.	.	.	/	/
COc1cc(CNc2ncnc3c2ncn3[C@H]2CN(Cc3ccc(-c4ccccc4)cc3)C[C@@H](CO)O2)cc(OC)c1OC	.	.	.	.	.	59	.	48
CC(=NCc1ccco1)c1c(C)[nH]n(-c2nc3ccccc3s2)c1=O	.	.	.	.	.	62	.	.
O=C(NCCCn1ccnc1)C(=O)NCC(c1ccco1)N1CCN(c2ccccc2)CC1 (stereo unspecified)	.	.	.	.	.	.	/	/
COc1cccc(CNc2nc3cc(-c4ccc(OC)c(OC)c4)sc3c(=O)n2C)c1	.	.	.	.	.	.	/	/
C[C@@H]1ON(C)[C@H]2C[C@H]3c4cc(-c5ccc(F)cc5)ccc4CCN3C[C@@H]12	/	.	/	/	.	.	/	/
COC(=O)[C@H](C(C)C)N1CCc2nnn(Cc3ccc(C)cc3)c2-c2cc(F)ccc2S1(=O)=O	/	/	/	/	.	.	/	/
O=C(O)COc1ccccc1/C=N/NC(=O)CSc1nc2ccccc2s1	.	.	.	.	.	.	/	/
CCc1cc2c3c(c1)C(C)CC(C)(C)N3C(=O)/C2=C1\SC(=O)NC1=O (stereo unspecified)	.	.	.	.	.	.	/	/
CCC(CO)Oc1cc(NCc2ccccc2O)c2ncn(C(C)C)c2c1 (stereo unspecified)	.	.	.	.	.	43	.	40
COc1cccc(CNc2nc3cc(-c4ccsc4)sc3c(=O)n2C)c1OC	.	.	.	.	.	66	.	46
CCC(C)(C)c1ccc(Oc2cccc(C(=O)O)c2)cc1	.	.	.	.	.	.	/	/
Cc1ccc(NC(=O)c2ccccc2)cc1	.	.	.	.	.	.	/	/
CN(C)C(=O)c1ccc(NC(=O)c2cccc(S(=O)(=O)N3CCCc4ccccc43)c2)cc1	.	.	.	.	.	39	.	.
COc1ccc(Cn2cc(CN3[C@@H](CC(C)C)COc4cccc(F)c4S3(=O)=O)nn2)cc1	/	/	/	/	.	.	/	/
Nc1nonc1C(=O)NCCNCc1cc(Br)ccc1OCc1ccccc1F	.	.	.	.	.	66	19	.
CCN(CC)c1ccc2nc3ccc(N)cc3[n+](-c3ccccc3)c2c1	.	.	66.7	86.6	.	77.0	21.0	73.0
CC(C)(C)OC(=O)NC1CCN(c2nc(-c3ccc(Br)cc3)cs2)CC1	/	/	/	/	/	39	.	.
O=S(=O)(c1cc(F)ccc1F)N1CCN(c2ncnc3ccccc23)CC1	.	.	.	.	.	51	19	53
Cc1cc(-c2n[nH]c(=S)n2N=Cc2ccc(-c3ccccc3)cc2)n[nH]1	/	/	/	/	.	.	/	/
Cc1ccc2cc(F)c(F)c(F)c2n1	.	.	.	.	.	.	/	/
COc1cccc(-c2cnc3c(NC=O)cc(-c4ccc(OC)cc4OC)cn23)c1	.	.	.	.	.	.	/	/
CCOC(=O)N1CCC(Nc2ncnc3c2cnn3-c2ccc(C)cc2C)CC1	.	.	.	.	.	59	.	43
COc1ccc2cc3c(N)nn(C(=O)Cc4c[nH]c5ccccc45)c3nc2c1	79	.	.	.	56	42	24	.
